# Molecular target: Mitogen-activated protein kinase 14 (Homo sapiens) (UniProt Q16539)
# Conditions: at 1 µM
# Mitogen-activated protein kinase 14 (Homo sapiens), sequence (Q16539 whole entry): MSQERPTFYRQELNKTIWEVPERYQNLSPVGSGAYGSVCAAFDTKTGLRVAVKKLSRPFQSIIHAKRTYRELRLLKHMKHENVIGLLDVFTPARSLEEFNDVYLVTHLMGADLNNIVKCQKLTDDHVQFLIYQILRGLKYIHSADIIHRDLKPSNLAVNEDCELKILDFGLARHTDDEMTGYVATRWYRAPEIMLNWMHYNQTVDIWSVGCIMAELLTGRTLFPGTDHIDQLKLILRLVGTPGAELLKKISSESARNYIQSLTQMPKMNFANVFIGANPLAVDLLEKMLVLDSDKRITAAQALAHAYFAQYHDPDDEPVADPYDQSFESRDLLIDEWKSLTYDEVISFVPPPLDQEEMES
row,Compound,residual activity
1,Nc1cccc(-c2cc3c(Oc4cccc(O)c4)ncnc3[nH]2)c1,54%
2,Cc1cccc(-c2[nH]c(C(C)(C)C)nc2-c2ccc3c(c2)OCO3)n1,49%
3,Cn1nc2c3c(cccc31)C(=O)c1ccccc1-2,91%
4,N#Cc1cnc2cnc(NCc3cccnc3)cc2c1Nc1ccc(F)c(Cl)c1,87%
5,c1ccc2c(-c3ccncc3)c[nH]c2c1,77%
6,O=C(Nc1cccc(Nc2nccc(Nc3cccc(C(F)(F)F)c3)n2)c1)C1CC1,79%
7,CC(C)n1cnc2c(NCc3ccccc3)nc(NCCCO)nc21,87%
8,COc1cc2ncnc(Nc3ccc(Oc4ccccc4)cc3)c2cc1OC,75%
9,O=C(O)c1ccc2c3c1cccc3c(=O)n1c3ccccc3nc21,95%
10,Cn1cnc2cc3c(Nc4cccc(Br)c4)ncnc3cc21,64%
11,c1ccc(-c2n[nH]cc2-c2ccnc3ccccc23)nc1,49%
12,Cc1cncc2cccc(S(=O)(=O)N3CCCN(C(=O)CN)C[C@H]3C)c12,74%
13,Cc1ccc(S(=O)(=O)/C=C/C#N)cc1,94%
14,O=C1NC(=O)c2cc(Nc3ccc(F)cc3)c(Nc3ccc(F)cc3)cc21,57%
15,C[C@@H](N)[C@H]1CC[C@H](C(=O)Nc2ccncc2)CC1,106%
16,Cn1cc(/C=C2\C(=O)Nc3ccc(S(N)(=O)=O)cc32)c2ccccc21,94%
17,c1ccc(-c2n[nH]c3c2oc2ccccc23)cc1,93%
18,NC(=O)c1ccc2[nH]c(-c3ccc(Oc4ccc(Cl)cc4)cc3)nc2c1,90%
19,N#CC(C#N)=C(N)/C(C#N)=C/c1ccc(O)cc1,78%
20,Cc1cc2ncc(-c3ccccc3)nc2cc1C,85%
21,Cc1nc2cc3nc(-c4cccs4)cnc3cc2n1C,114%
22,CN(C)CCCn1cc(C2=C(c3c[nH]c4ccccc34)C(=O)NC2=O)c2ccccc21,109%
23,COc1cc2ncc(-c3ccccc3)nc2cc1OC,92%
24,COc1cc2ncnc(N3CCN(C(=O)Nc4ccc(Oc5ccccc5)cc4)CC3)c2cc1OC,78%
25,O=C1NC(=O)/C(=C\c2ccc3nccnc3c2)S1,82%
26,Oc1ccc(Nc2nc(-c3ccc(Cl)cc3)cs2)cc1,89%

# Molecular target: Mitogen-activated protein kinase 14 (Homo sapiens) (UniProt Q16539)
# Conditions: at 10 µM
row,Compound,residual activity
1,Nc1cccc(-c2cc3c(Oc4cccc(O)c4)ncnc3[nH]2)c1,11%
2,Cc1cccc(-c2[nH]c(C(C)(C)C)nc2-c2ccc3c(c2)OCO3)n1,16%
3,Cn1nc2c3c(cccc31)C(=O)c1ccccc1-2,90%
4,N#Cc1cnc2cnc(NCc3cccnc3)cc2c1Nc1ccc(F)c(Cl)c1,89%
5,c1ccc2c(-c3ccncc3)c[nH]c2c1,54%
6,O=C(Nc1cccc(Nc2nccc(Nc3cccc(C(F)(F)F)c3)n2)c1)C1CC1,59%
7,CC(C)n1cnc2c(NCc3ccccc3)nc(NCCCO)nc21,82%
8,COc1cc2ncnc(Nc3ccc(Oc4ccccc4)cc3)c2cc1OC,80%
9,O=C(O)c1ccc2c3c1cccc3c(=O)n1c3ccccc3nc21,94%
10,Cn1cnc2cc3c(Nc4cccc(Br)c4)ncnc3cc21,25%
11,c1ccc(-c2n[nH]cc2-c2ccnc3ccccc23)nc1,15%
12,Cc1cncc2cccc(S(=O)(=O)N3CCCN(C(=O)CN)C[C@H]3C)c12,81%
13,Cc1ccc(S(=O)(=O)/C=C/C#N)cc1,97%
14,O=C1NC(=O)c2cc(Nc3ccc(F)cc3)c(Nc3ccc(F)cc3)cc21,23%
15,C[C@@H](N)[C@H]1CC[C@H](C(=O)Nc2ccncc2)CC1,107%
16,CCN(CC)C(=O)c1ccc(Nc2nc(OCC3CCCCC3)c3nc[nH]c3n2)cc1,70%
17,Cn1cc(/C=C2\C(=O)Nc3ccc(S(N)(=O)=O)cc32)c2ccccc21,96%
18,O=C1Nc2ccccc2/C1=C1/Nc2ccccc2/C1=N\OCCC(O)CO (stereo unspecified),78%
19,c1ccc(-c2n[nH]c3c2oc2ccccc23)cc1,78%
20,NC(=O)c1ccc2[nH]c(-c3ccc(Oc4ccc(Cl)cc4)cc3)nc2c1,84%
21,N#CC(C#N)=C(N)/C(C#N)=C/c1ccc(O)cc1,55%
22,Cc1cc(Nc2nc(-c3ccccc3)nc3ccccc23)n[nH]1,64%
23,Cc1cc2ncc(-c3ccccc3)nc2cc1C,82%
24,Cc1nc2cc3nc(-c4cccs4)cnc3cc2n1C,112%
25,CN(C)CCCn1cc(C2=C(c3c[nH]c4ccccc34)C(=O)NC2=O)c2ccccc21,106%
26,COc1cc2ncc(-c3ccccc3)nc2cc1OC,88%
27,COc1cc2ncnc(N3CCN(C(=O)Nc4ccc(Oc5ccccc5)cc4)CC3)c2cc1OC,79%
28,O=C1NC(=O)/C(=C\c2ccc3nccnc3c2)S1,91%
29,Oc1ccc(Nc2nc(-c3ccc(Cl)cc3)cs2)cc1,35%

# Molecular target: Mitogen-activated protein kinase 11 (Homo sapiens) (UniProt Q15759)
# Conditions: at 1 µM
# Mitogen-activated protein kinase 11 (Homo sapiens), sequence (Q15759 whole entry): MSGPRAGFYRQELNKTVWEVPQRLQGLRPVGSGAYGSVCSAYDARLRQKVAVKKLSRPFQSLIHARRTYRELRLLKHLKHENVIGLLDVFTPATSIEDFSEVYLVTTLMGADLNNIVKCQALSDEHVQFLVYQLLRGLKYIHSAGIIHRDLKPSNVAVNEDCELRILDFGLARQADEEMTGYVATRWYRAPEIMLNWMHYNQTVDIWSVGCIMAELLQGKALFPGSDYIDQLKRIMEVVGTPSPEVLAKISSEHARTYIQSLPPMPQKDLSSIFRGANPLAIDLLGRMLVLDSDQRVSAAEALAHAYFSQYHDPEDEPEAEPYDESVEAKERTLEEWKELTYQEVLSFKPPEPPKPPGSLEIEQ
row,Compound,residual activity
1,Nc1cccc(-c2cc3c(Oc4cccc(O)c4)ncnc3[nH]2)c1,28%
2,Cc1cccc(-c2[nH]c(C(C)(C)C)nc2-c2ccc3c(c2)OCO3)n1,97%
3,COc1cc2ncnc(Nc3ccc(NC(=O)c4ccccc4)cc3)c2cc1OC,103%
4,Cn1nc2c3c(cccc31)C(=O)c1ccccc1-2,101%
5,N#Cc1cnc2cnc(NCc3cccnc3)cc2c1Nc1ccc(F)c(Cl)c1,119%
6,c1ccc2c(-c3ccncc3)c[nH]c2c1,96%
7,O=C(Nc1cccc(Nc2nccc(Nc3cccc(C(F)(F)F)c3)n2)c1)C1CC1,103%
8,CC(C)n1cnc2c(NCc3ccccc3)nc(NCCCO)nc21,100%
9,COc1cc2ncnc(Nc3ccc(Oc4ccccc4)cc3)c2cc1OC,102%
10,O=C(O)c1ccc2c3c1cccc3c(=O)n1c3ccccc3nc21,116%
11,O=C1Nc2ccc(Br)cc2/C1=C\c1cc2c([nH]1)CCCC2,98%
12,c1ccc(-c2n[nH]cc2-c2ccnc3ccccc23)nc1,99%
13,CC(=O)c1ccc(N2CCOCC2)cc1O,106%
14,Cc1cncc2cccc(S(=O)(=O)N3CCCN(C(=O)CN)C[C@H]3C)c12,100%
15,O=C1NC(=O)c2cc(Nc3ccc(F)cc3)c(Nc3ccc(F)cc3)cc21,95%
16,C[C@@H](N)[C@H]1CC[C@H](C(=O)Nc2ccncc2)CC1,114%
17,Cn1cc(/C=C2\C(=O)Nc3ccc(S(N)(=O)=O)cc32)c2ccccc21,98%
18,c1ccc(-c2n[nH]c3c2oc2ccccc23)cc1,97%
19,NC(=O)c1ccc2[nH]c(-c3ccc(Oc4ccc(Cl)cc4)cc3)nc2c1,99%
20,Cc1cc(Nc2nc(-c3ccccc3)nc3ccccc23)n[nH]1,97%
21,Cc1nc2cc3nc(-c4cccs4)cnc3cc2n1C,100%
22,CO[C@H]1[C@@H](OC)C[C@H](C)[C@@H](OC)C2=CC(=O)C=C(NC(=O)/C(C)=C/C=C/[C@H](OC)[C@@H](OC(N)=O)/C(C)=C/[C@@H]1C)C2=O,98%
23,CN(C)CCCn1cc(C2=C(c3c[nH]c4ccccc34)C(=O)NC2=O)c2ccccc21,106%
24,Oc1ccc(-c2nc(-c3ccc(F)cc3)c(-c3ccncc3)[nH]2)cc1,2%
25,O=C1NC(=O)/C(=C\c2ccc3nccnc3c2)S1,95%
26,Oc1ccc(Nc2nc(-c3ccc(Cl)cc3)cs2)cc1,113%
